# Screening data from PubChem BioAssay.
# Sampled rows, rich in hits. Any-hit rate of the full collection: about 2.4%.
# POLK inh: qHTS for Inhibitors of Polymerase Kappa; DNA polymerase kappa (Homo sapiens), Q9UBT6; purified Pol kappa, fluorescent DNA synthesis assay, 10 min; Potency, µM (titrated, usually from 107 µM), inactives show top-dose activity, negative = inhibition, hits mostly inhibitors; 400,000 tested, 0.53% active; note: % is set by controls: 0 for no effect and ±100 for the full control effect
#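 10 nM Pol kappa preincubated 15 min at room temperature with compounds, then reaction started with substrate at 50 nM final. Fluorescence read kinetically at 0 and 10 min; buffer-only wells served as negative control.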
# Pol iota inh: qHTS for Inhibitors of Polymerase Iota; Pol iota fluorescent replication assay, 10 min; 390,000 tested, 1% active; AID 588590, 2011; Potency, µM (top dose mostly 115 µM), without a hit: top-dose activity, negative = inhibition, hits mostly inhibitors
#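 Fluorescent replication assay read twice, at 0 min and 10 min after adding 50 nM (final) substrate. Enzyme (10 nM) and compounds were first incubated 15 min at room temperature; enzyme-free buffer wells were negative controls.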
# POLB inh: qHTS Assay for Inhibitors of DNA Polymerase Beta. P06746. Pol beta primer extension/strand displacement, fluorescence kinetic. Potency, µM (doses to about 114 µM), for the others: top-dose activity change, negative = inhibition, actives largely listed as inhibitors. 340,000 tested, 1.3% active; note: % is set by controls: 0 for no effect and ±100 for the full control effect
#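 Homogeneous kinetic assay of primer extension and strand displacement by 10 nM Pol beta, preincubated 15 min at room temperature with compound before 50 nM substrate (final) was added. Read at 0 and 10 min; four-parameter Hill fit.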
# POLH inh: qHTS for Inhibitors of Polymerase Eta; recombinant Pol eta, fluorescent DNA replication assay; AID 588591, 2011; Potency, µM (titrated, usually from 114 µM), for the others: at the highest dose activity change, negative = inhibition, actives largely listed as inhibitors; 390,000 tested, 1.2% active; note: % is set by controls: 0 for no effect and ±100 for the full control effect
#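 Pol eta (10 nM) was preincubated with compounds for 15 min at room temperature, after which fluorescent replication substrate (50 nM final) was added to start the reaction. Fluorescence was read kinetically at 0 and 10 min.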
# FEN1 inh: qHTS Assay for the Inhibitors of Human Flap endonuclease 1 (FEN1). Recombinant FEN1 flap cleavage, fluorescence, 15 min. Potency, µM (highest dose often 114 µM), for the others: top-dose activity change, negative = inhibition, actives largely listed as inhibitors. 390,000 tested, 0.35% active; note: % is set by controls: 0 for no effect and ±100 for the full control effect; nearly all actives have a fitted effect of over 65% in size
# Target sequence (P39748 whole entry, looked up): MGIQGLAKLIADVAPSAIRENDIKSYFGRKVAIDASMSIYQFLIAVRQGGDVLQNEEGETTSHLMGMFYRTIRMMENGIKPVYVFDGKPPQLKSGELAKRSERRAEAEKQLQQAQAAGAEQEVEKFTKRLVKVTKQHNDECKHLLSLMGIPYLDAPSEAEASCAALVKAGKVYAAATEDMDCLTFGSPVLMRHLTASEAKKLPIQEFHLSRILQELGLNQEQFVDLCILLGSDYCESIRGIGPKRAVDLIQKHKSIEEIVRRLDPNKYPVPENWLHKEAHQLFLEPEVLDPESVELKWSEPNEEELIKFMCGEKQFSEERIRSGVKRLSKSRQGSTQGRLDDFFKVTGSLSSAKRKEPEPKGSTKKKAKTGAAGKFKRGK
#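 Read-out was taken twice, immediately and after 15 min, following addition of 50 nM substrate to 10 nM FEN1 that had sat with test compound for 15 min at room temperature. Curves came from a four-parameter Hill model.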
# PGK inhibitor: qHTS Assay to Find Inhibitors of Phosphoglycerate Kinase; PGK/GAPDH coupled, Kinase-Glo luminescence, 60 min; Potency, µM (top dose mostly 57.5 µM), inactives show at the highest dose activity change, negative = inhibition, usual class: inhibitors; 380,000 tested, 0.043% active; AID 602233, 2012; note: % is set by controls: 0 for no effect and ±100 for the full control effect; nearly all actives have a fitted effect of over 60% in size
#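 Recombinant glycosomal PGK reaction used 1,3-bisphosphoglycerate generated in-well by GAPDH (100nM final) in 100mM TEA pH 7.6, 5mM MgCl2, 0.01% Tween-20. After 60 minutes at room temperature, ATP was read by Kinase-Glo Plus luminescence end-point.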
# An asterisk follows results filed as active; i = inactive; ? = inconclusive; . = no result shown; [ ] = another dose, or the depositor's remark. Calls come from the whole dose curve; as a rule, active = well fitted curve in the direction sought with a large enough effect; inconclusive = small, poorly fitted or top-dose-only effect, or another doubt; inactive = no such curve, though single readings can be large; an effect the other way counts as inactive or inconclusive. Potency is the fitted concentration of half-maximal effect.
SMILES,POLK inh,Pol iota inh,POLB inh,POLH inh,FEN1 inh,PGK inhibitor
CN(C)S(=O)(=O)c1cccc(NC(=O)COC(=O)/C=C/c2ccc(Br)o2)c1,?,44.7µM*,?,?,-6.8%,-6.9%
COC(=O)C(C)Oc1ccc2c(c1)O/C(=C\c1ccco1)C2=O (configuration not stated),?,44.7µM*,?,44.7µM*,-8.1%,-6.9%
CCCCC(CC)CN=C(N)NC(N)=NCCCCCCN=C(N)NC(N)=NCC(CC)CCCC (configuration not stated),?,?,.,89.1µM*,50.1µM*,i
N#CC1=C(S)N(c2ccccc2)C(c2ccc(-c3ccc(Cl)c(Cl)c3)o2)NC1=O (configuration not stated),-0.1%,?,?,-2.2%,-17.4%,-5.0%
Cc1ccc(-n2nnnc2CNC(=O)c2ccccc2)cc1C,-4.0%[60.1 µM],26.4%,0.3%,-21.8%,-4.0%,i
C(=C\c1nc2ccccc2o1)/c1ccc2c(c1)OCO2,1.5%,9.6%,.,.,-1.5%,.
Cc1ccc(-c2nc3ccccc3s2)cc1NC(=S)NC(=O)/C=C/c1ccco1,-6.8%,?,?,20µM*,10.4%,-4.7%
CCC1=Nc2cc(C(=O)NC3CCCC3)ccc2Sc2ccc(Br)cc21,0.0%,7.4%,-9.0%,-13.4%,-10.9%,11.2%
Cc1cccc(OCCCCn2nnc3sc4c(c3c2=O)CCC(C)C4)c1 (configuration not stated),-25.5%,?,14.1µM*,.,2.8%,.
O=C(N/C=C/c1ccco1)Nc1cccc(Cl)c1,-41.8%,?,-15.1%,?,8.0%,-25.8%
O=C(c1ccc2c(c1)N(Cc1ccc(Cl)cc1)C(=O)c1ccccc1S2=O)N1CCC(Cc2ccccc2)CC1 (configuration not stated),-11.3%,15.6%,23.7%,-12.6%,-17.8%,8.2%
COc1ccc(CNC(=O)COC(=O)c2ccccc2C(=O)c2ccccc2)cc1,-15.0%,3.3%,0.9%,-7.9%,3.0%,0.2%
COc1cc2c(NC3CCN(C)CC3)nc(N3CCCN(C)CC3)nc2cc1OCCCCN,79.4µM*,20µM*,.,.,10µM*,.
CCCCOc1ccc(C2OC34CCCCC3C(C#N)(C#N)C2(C#N)C(=N)O4)cc1 (configuration not stated),-34.3%,15.8µM*,1.3%,?,?,4.2%
CC(C)(C)C(=O)COC(=O)c1c2c(nc3ccccc13)CCC2,-11.0%,?,17.8µM*,79.4µM*,2.4%,-9.2%
COc1ccc2c(c1)Cc1sc(NC(=O)c3ccc(Cl)cc3)nc1-2,?,22.4µM*,0.1%,-9.6%,?,-6.8%
NCCCN(Cc1ccccc1)c1ccc(Br)cn1,-1.9%,4.4%,.,.,-5.1%,.
CC(C)Cc1nnc(NC(=O)c2cc3c(s2)CCC3)s1,?,28.2µM*,-25.8%,-28.2%,-0.6%,i
Cn1nnc2c(N3CCN(c4ccccc4Cl)CC3)ncnc21,-10.1%[60.1 µM],-12.7%,-25.5%,3.2%,-3.1%,-0.8%
CC1CCCCC1NS(=O)(=O)c1ccc(S(=O)(=O)NCc2ccncc2)cc1 (configuration not stated),-0.2%,?,70.8µM*,-9.3%,-1.1%,-9.9%
CCOc1ccc(C(=O)NC(=S)Nc2cc(C)ccn2)cc1[N+](=O)[O-],-4.0%,?,31.6µM*,-7.4%,-9.5%,1.1%
Cc1ccc(-c2[nH]c3cc(C(=O)NCCCn4ccnc4)ccc3c(=O)c2O)cc1,-3.7%,79.4µM*,-0.1%,-9.3%,?,i
O=C(NC(=S)Nc1cccc([N+](=O)[O-])c1)c1ccco1,-3.7%,133.5%,3.2%,-7.7%,6.5%,-2.4%
CC1=NN(c2ccccc2)C(=O)C1N=Nc1ccc(N)cc1 (configuration not stated),-11.1%,?,22.4µM*,-5.0%,-23.1%,-11.5%
O=[N+]([O-])c1ccccc1/C=C/C=N/n1c(-c2ccco2)n[nH]c1=S,-6.5%,-15.1%,-1.0%,-3.7%,-9.0%,2.5%
SMILES,POLK inh,Pol iota inh,POLB inh,POLH inh,FEN1 inh,PGK inhibitor
CCNc1nc(NCC)nc(-n2cc(C(=O)c3cc(Cl)ccc3O)cn2)n1,-6.3%,30.5%,.,.,-8.6%,.
Cc1cccc(/C=C\c2nc3ccccc3c(=O)[nH]2)c1,3.3%,1.8%,2.7%,-11.5%,3.8%,-5.6%
CCN1CCN(c2cc(C)c3cc(NC(=O)/C=C/c4cccc(Cl)c4)ccc3n2)CC1,2.6%,15.2%,-18.1%,-7.7%,?,-11.5%
COc1cc(-c2cc(OC)c3c(C)oc(C)c3c(=O)c2)ccc1OC(=O)c1ccccc1Cl,-0.2%,22.4%,0.5%,-21.9%,6.6%,-1.8%
COc1cccc(CNC(=O)COC(=O)c2ccc(S(C)(=O)=O)c([N+](=O)[O-])c2)c1,2.1%,18.5%,.,.,-5.5%,.
Cc1ccc(/C=C/C2=Cc3c(sc(NC(=O)CSc4n[nH]c(N)n4)c3C#N)C(C)(C)C2)o1,.,.,39.8µM*,.,.,.
COC(=O)CCCC1=CC2=CC(=O)C(C)(OC(=O)CCc3ccccc3)C(=O)C2=CO1 (configuration not stated),?,?,56.2µM*,?,?,-10.6%
CC(C)(C)c1cc(C(C)(C)C)c2oc(=O)c(-c3nc4ccc(C(=O)O)cc4[nH]3)cc2c1,2.0%[60.1 µM],3.7%,-3.0%,-19.6%,-21.2%,-12.5%
Cc1cccc(C(=O)Nc2ccc(C(=O)N/N=C/c3ccc4c(c3)OCO4)cc2)c1,-1.7%,0.9%,35.5µM*,-8.6%,0.9%,-2.8%
COc1cccc(NC(=O)CSc2nc(C3CC3)nc3ccccc23)c1,3.0%,?,-2.1%,39.8µM*,-7.8%,i
Cc1csc(NC(=O)CSCC(=O)O)c1-c1nc2ccccc2s1,1.5%,?,-22.9%,89.1µM*,?,-12.3%
O=C(O)c1ccc(OCc2ccc(C(=O)O)o2)cc1,-6.6%,8.6%,?,31.6µM*,-0.4%,-5.7%
Cc1cc2c(cc1Cl)C(c1ccccc1C)CC(=O)O2 (configuration not stated),-16.7%,.,.,.,.,.
O=C(Nc1nc2c(Cl)cccc2s1)c1ccc([N+](=O)[O-])o1,-13.3%,30.8%,3.8%,50.1µM*,-16.3%,-11.7%
COc1ccc(C(=O)N/N=C/c2sc(=O)n(Cc3cccc(C(=O)O)c3)c2Cl)cc1,-8.1%,18.1%,-6.5%,?,-11.9%,-9.6%
NC(=O)c1ccc2c(=O)n3c(-c4cc(Cl)c(N)c(Cl)c4)csc3nc2c1,-2.3%,50.1µM*,?,?,?,-13.5%
Cn1cc(/C=N/NC(=O)c2cc3cc(Br)ccc3o2)c2ccccc21,-4.0%,-22.7%[58.9 µM],-4.9%,-13.1%,5.8%,-2.0%
CCSc1ncc(Cl)c(C(=O)N(Cc2ccc(N(C)C)cc2)Cc2ccco2)n1,-0.3%,-18.8%,5.1%,.,-17.1%,.
Cc1ccc2cc(C3CC(c4ccco4)=NN3C(=O)CCCC(=O)O)c(Cl)nc2c1 (configuration not stated),6.2%,3.3%,-4.0%,-4.7%,-0.2%,-0.5%
O=C(C[n+]1csc2ccccc21)c1ccc(O)c(O)c1,25.1µM*,14.1µM*,.,.,50.1µM*,.
O=C(N/N=C/c1cccs1)c1n[nH]c2c1CCC2,-8.3%,13.7%,0.3%,-15.1%,-3.8%,-17.0%
